Experiment [1] in a line: compounds binding Alexa647 anti-His antibody – biochemical, small-molecule microarray, 635 nm fluorescence, artefact control for SMM control protein annotation, primary screen (AID 1128).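 Note: score merges feature fluorescence with signal-to-noise for each printed compound spot.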 The note with it: higher = more signal.
Experiment [2] concerns Human papillomavirus type 1a E7 protein (residues 1-88). Put plainly: HPV1a E7 small-molecule binders, primary screen, biochemical, small-molecule microarray, residues 1-88, 635 nm (AID 1129). The following applies: small-molecule microarray binding, fluorescence 635 nm; higher = more signal.
Experiment [3] addresses Focal adhesion kinase 1 (Homo sapiens) (UniProt Q05397). Put plainly: PTK2 protein binding on printed compound slides – biochemical, small-molecule microarray, 635/667 nm fluorescence, BSA, DTT, primary screen (AID 1130).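 Note: composite of spot emission at 667 nm and signal to noise over triplicate slides.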 The note with it: 635 nm fluorescence, higher = more signal.
Experiment [4] concerns Fibrinogen (Alexa647-labelled). Put plainly: Alexa647-fibrinogen binding to printed small molecules – biochemical, small-molecule microarray, 635/667 nm fluorescence, artefact control for SMM control-protein annotation, profiling panel (AID 1131).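 Note: z-score merges 667 nm fluorescence with per-spot signal-to-noise over triplicate slides.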 The following applies: fibrinogen-A647 binding fluorescence, higher = more signal.
The target of experiment [5] is Follistatin (Homo sapiens) (UniProt P19883). Put plainly: FST protein binding to printed compounds – biochemical, small-molecule microarray, 635/667 nm fluorescence, primary screen (AID 1132). The note with it: 635 nm fluorescence, higher = more signal.
Follistatin (Homo sapiens), sequence (P19883 whole entry, looked up): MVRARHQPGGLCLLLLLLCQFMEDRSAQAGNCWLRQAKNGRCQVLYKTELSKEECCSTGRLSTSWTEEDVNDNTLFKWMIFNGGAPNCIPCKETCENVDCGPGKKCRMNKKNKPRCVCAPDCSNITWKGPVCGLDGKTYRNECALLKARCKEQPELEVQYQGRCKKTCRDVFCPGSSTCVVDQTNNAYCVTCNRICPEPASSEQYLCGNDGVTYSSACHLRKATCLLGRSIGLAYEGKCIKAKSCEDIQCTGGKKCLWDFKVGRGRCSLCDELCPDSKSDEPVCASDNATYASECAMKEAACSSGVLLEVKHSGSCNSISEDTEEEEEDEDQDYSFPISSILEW
Experiment [6] addresses Fibroblast growth factor 2 (Homo sapiens) (UniProt P09038). Put plainly: basic fibroblast growth factor binding to printed compounds – biochemical, small-molecule microarray, 635/667 nm fluorescence, primary screen (AID 1133). The note with it: FGF2, fluorescence 635/667, higher = more signal.
Experiment [7] in a line: JC-1 mitochondrial potential readout, lung cancer cells – cell-based, A549, JC-1 fluorescence, basal, 24 h, 100 nL, profiling panel (AID 1138).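 Note: A549 lung adenocarcinoma cells under basal conditions with no added stimulus; test concentration not given here.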 The note with it: higher = more signal.
The next experiment has as its system Lefty1. Put plainly: Lefty1 protein binding to printed compounds – biochemical, small-molecule microarray, 635/667 nm fluorescence, primary screen (AID 1139). The note with it: fluorescence 635/667, higher = more signal.
Experiment [8] has as its system wheat germ agglutinin (Triticum aestivum), Alexa647-labelled. Put plainly: Alexa647-WGA lectin binding to printed small molecules – biochemical, small-molecule microarray, 635/667 nm fluorescence, artefact control for SMM control-protein annotation, profiling panel (AID 1140).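 Note: score merges 667 nm feature emission with signal to noise over triplicate slides.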 The following applies: WGA-A647 binding, 635 nm fluorescence, higher = more signal.
Experiment [9] deals with Luciferin 4-monooxygenase (Photinus pyralis) (UniProt P08659). Put plainly: inhibition of purified Photinus pyralis luciferase – biochemical, luminescence, purified enzyme, 2006 set, primary screen (AID 1141).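 Note: cell-free assay with purified firefly luciferase at 100 ng per well in PBS; test concentration not given here.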 The note with it: purified firefly luciferase, SteadyGlo luminescence, 30 min; higher = more signal, called active from +8 up or from −8 down.
Luciferin 4-monooxygenase (Photinus pyralis), sequence (P08659 whole entry, looked up): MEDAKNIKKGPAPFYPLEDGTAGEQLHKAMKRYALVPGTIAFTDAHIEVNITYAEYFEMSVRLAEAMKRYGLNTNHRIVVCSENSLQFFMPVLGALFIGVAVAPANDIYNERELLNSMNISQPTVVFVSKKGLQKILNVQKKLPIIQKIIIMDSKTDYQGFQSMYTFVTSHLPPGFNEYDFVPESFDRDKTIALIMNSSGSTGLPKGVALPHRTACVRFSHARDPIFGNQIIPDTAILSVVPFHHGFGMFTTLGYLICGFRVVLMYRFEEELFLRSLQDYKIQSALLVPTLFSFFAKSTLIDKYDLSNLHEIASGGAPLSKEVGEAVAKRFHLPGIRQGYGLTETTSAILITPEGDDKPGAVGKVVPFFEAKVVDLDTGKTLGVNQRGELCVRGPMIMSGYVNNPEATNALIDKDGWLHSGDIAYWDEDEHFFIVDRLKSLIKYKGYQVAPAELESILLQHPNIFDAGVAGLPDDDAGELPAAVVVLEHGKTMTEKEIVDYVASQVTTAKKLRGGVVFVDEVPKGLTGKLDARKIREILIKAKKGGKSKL
For experiment [10], the system named is Wnt5a (protein binding on small-molecule microarray). Put plainly: small molecules binding Wnt5a protein – biophysical, small-molecule microarray, 635/667 nm fluorescence, primary screen (AID 1142).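 Note: fluorescence read at 667 nm with signal to noise per printed feature.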 The note with it: 635 nm fluorescence, higher = more signal.
The nature of experiment [11]: ATP-based viability of Huh7 replicon cells – cell-based, CellTiter-Glo luminescence, basal, 48 h, cytotoxicity control for HCV replication inhibitor project, primary screen (AID 1143).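 Note: Huh7 hepatoma cells carrying a hepatitis C replication reporter with no stimulus; test concentration not given here.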 The following applies: higher = more signal, called active from +8 up or from −8 down. Background: In antiviral work, replicon cells carry a viral genome segment that copies itself.
The nature of experiment [12]: Pseudomonas biofilm growth suppression – PAO1 strain, BacTiter-Glo luminescence, LB-PBS, primary screen (AID 1144). The following applies: P. aeruginosa PAO1 biofilm, 12 h, higher = more signal.
Experiment [13] can be described thus: basal CRE-LacZ reporter activity in PC12 – cell-based, unstimulated, primary screen (AID 1145). The note with it: no forskolin, luminescence, 4.5 h, higher = more signal, called active from +8 up or from −8 down.
The nature of experiment [14]: forskolin-driven CRE-LacZ activity in PC12 – cell-based, CRE-LacZ reporter, forskolin-stimulated, primary screen (AID 1146).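 Note: PC12 cells with 6xCRE LacZ reporter stimulated by forskolin 10 µM; beta-galactosidase reporter signal reflecting CREB driven transcription.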 The following applies: luminescence, 4.5 h, higher = more signal, called active from +8 up or from −8 down.
Experiment [15] concerns the target Streptavidin (Streptomyces avidinii) (UniProt P22629). Put plainly: compounds binding control protein streptavidin – biophysical, small-molecule microarray, 635/667 nm fluorescence, artefact control for SMM compound annotation, primary screen (AID 1147).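 Note: signal reflects streptavidin binding to arrayed compounds as a control protein.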 The following applies: higher = more signal.
The nature of experiment [16]: probe aInhba binding on compound microarray – biochemical, small-molecule microarray, 635/667 nm fluorescence, primary screen (AID 1148).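 Note: score merges 667nm spot fluorescence with signal-to-noise for antibody binding to printed compounds.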 The following applies: higher = more signal.
Experiment [17] addresses Torsin-1A (Homo sapiens) (UniProt O14656). Put plainly: TOR1A wild-type binding on microarray – cell lysate, small-molecule microarray, lysate, 635/667 nm, primary screen (AID 1149). The following applies: COS7 hTOR1A-WT lysate, 635 nm fluorescence, higher = more signal.
Experiment [18] has the same target. Put plainly: torsin A mutant lysate binding on microarrays – cell lysate, small-molecule microarray, COS7 lysate, 635/667 nm fluorescence, primary screen (AID 1150).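 Note: score pools 667 nm emission and signal to noise measuring lysate protein binding.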 The note with it: COS7 hTOR1A mutant lysate, 635 nm fluorescence, higher = more signal.
In experiment [19] the test system is Sonic hedgehog protein (Shh). Put plainly: Sonic hedgehog microarray binding compounds – biochemical, small-molecule microarray, 635/667 nm fluorescence, primary screen (AID 1151).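 Note: Shh protein binding to compounds spotted on small-molecule microarray slides; score combines spot fluorescence intensity with signal-to-noise across triplicate slides.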 The note with it: 635 nm fluorescence, higher = more signal.

Structures are written as SMILES. “And” between values parts separate entries of the source, which are not always exact repeats. Equal values may be shown once. The source made the active and inactive calls. Unless noted, the rule behind the calls is not given here.

The source of these data is PubChem BioAssay.

Torsin-1A (Homo sapiens), sequence (O14656 whole entry, looked up): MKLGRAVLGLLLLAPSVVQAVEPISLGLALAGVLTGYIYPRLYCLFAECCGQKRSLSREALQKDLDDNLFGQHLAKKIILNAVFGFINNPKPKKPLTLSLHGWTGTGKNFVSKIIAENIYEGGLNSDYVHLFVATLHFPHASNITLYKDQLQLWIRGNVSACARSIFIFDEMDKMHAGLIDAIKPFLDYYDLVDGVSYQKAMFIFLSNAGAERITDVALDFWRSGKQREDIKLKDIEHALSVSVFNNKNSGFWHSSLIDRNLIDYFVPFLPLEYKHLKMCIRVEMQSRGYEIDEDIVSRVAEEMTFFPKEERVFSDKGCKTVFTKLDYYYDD
Focal adhesion kinase 1 (Homo sapiens), sequence (Q05397 whole entry, looked up): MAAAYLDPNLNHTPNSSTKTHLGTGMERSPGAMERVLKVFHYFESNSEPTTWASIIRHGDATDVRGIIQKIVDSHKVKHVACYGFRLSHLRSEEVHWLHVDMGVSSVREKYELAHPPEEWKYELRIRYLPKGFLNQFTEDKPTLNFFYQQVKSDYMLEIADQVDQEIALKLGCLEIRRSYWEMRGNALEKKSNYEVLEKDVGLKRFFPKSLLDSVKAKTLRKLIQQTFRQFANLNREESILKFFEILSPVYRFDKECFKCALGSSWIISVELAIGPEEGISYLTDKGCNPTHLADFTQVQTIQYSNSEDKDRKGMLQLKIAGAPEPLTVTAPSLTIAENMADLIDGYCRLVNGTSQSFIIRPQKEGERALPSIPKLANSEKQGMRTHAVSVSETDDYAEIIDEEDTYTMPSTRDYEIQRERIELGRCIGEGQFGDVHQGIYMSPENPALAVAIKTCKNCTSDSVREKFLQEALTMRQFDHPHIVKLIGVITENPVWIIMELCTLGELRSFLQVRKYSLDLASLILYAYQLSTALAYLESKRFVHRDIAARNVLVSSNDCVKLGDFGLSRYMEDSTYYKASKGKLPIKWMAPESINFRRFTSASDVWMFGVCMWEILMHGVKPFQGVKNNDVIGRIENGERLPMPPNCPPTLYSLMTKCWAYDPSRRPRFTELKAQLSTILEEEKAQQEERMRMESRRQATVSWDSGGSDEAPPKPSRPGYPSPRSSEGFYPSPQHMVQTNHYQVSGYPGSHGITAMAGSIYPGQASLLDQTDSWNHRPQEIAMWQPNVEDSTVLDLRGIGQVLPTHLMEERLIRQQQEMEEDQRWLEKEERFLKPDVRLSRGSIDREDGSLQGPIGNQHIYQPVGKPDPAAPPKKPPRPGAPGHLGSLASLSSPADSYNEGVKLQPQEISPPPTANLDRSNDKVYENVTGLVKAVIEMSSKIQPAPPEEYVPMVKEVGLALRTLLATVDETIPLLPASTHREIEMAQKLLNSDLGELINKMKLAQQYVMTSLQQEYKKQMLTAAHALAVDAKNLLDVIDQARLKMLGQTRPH
Streptavidin (Streptomyces avidinii), sequence (P22629 whole entry, looked up): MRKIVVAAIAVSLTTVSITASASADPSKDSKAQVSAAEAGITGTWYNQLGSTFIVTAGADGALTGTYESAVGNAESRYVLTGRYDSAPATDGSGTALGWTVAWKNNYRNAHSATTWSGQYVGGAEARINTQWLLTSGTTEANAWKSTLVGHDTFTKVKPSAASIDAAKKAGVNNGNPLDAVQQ
Fibroblast growth factor 2 (Homo sapiens), sequence (P09038 whole entry, looked up): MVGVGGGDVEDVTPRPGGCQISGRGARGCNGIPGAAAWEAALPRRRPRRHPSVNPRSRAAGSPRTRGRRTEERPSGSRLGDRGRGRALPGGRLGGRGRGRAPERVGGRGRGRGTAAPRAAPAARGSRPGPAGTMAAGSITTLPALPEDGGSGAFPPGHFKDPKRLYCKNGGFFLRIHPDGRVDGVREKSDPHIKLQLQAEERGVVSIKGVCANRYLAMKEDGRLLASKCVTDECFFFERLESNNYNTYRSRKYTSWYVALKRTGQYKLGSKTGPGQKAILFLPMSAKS

Consider `C=CCN(CCCC)C(=O)C(c1cccs1)N(C(=O)/C=C\C(=O)O)c1c(Cl)cccc1CO` (stereo not given), for which the composite z-score in [1] was -0.71 and -0.792; in experiment [2] it was -0.925 and -1.1; in experiment [3], -0.859 and 1.27; in [4], -2.84 and -3.52; in [5] it was -2.44 and -1.69; in experiment [6], -2.72 and -1.18. The composite z-score was -2.81 and -2.2 in the experiment on Lefty1; -0.178 and -0.7 in [8]; -1.57 and -1.27 in [10]; -1.55 and -0.309 in experiment [15]; -0.38 and -0.186 in [16]; -4.75 and -2.7 with Torsin-1A (Homo sapiens) [17]. Further, the composite z-score in the experiment with Torsin-1A (Homo sapiens) [18] was -3.62 and -2.89; in experiment [19] it was -1.48 and -1.63. The z-score is -0.107 and -0.132 in [7]; 1.01 (inactive) and 0.833 (inactive) in experiment [9]; 0.665 (inactive) and 0.504 (inactive) in experiment [11]; -0.428 (inactive) and 0.0609 (inactive) in [12]; -0.761 (inactive) and 0.329 (inactive) in experiment [13]; 0.325 (inactive) and -0.167 (inactive) in [14].
As for `C=CCN(C(=O)C1N(CCOCCO)C(=O)C2C(C(=O)O)C3C=CC21O3)C(C)(C)C` (stereo not given), the composite z-score in experiment [1] was -0.673 and -0.976; in experiment [2], -1.66 and -0.815; in experiment [3] it was -0.324 and -0.708; in [4], -4.25 and -0.473; in [5] it was -2.09 and -1.58; in experiment [6], -1.27 and -2.81. Further, the composite z-score with Lefty1 is -1.43 and -1.07; in experiment [8] it was -0.511 and -0.0854; in experiment [10] it was -0.908 and -0.886; in experiment [15], -0.875 and -0.873; in experiment [16] it was -0.179 and -0.319; with Torsin-1A (Homo sapiens) [17] it was -1.93 and -2.63. The composite z-score was -2.59 and -1.82 with Torsin-1A (Homo sapiens) [18]; -0.783 and -1.34 in experiment [19]. For the same compound, the z-score in experiment [7] is -0.147 and -0.774; in experiment [9], -0.352 (inactive) and 0.274 (inactive); in experiment [11], -0.773 (inactive) and -0.325 (inactive); in experiment [12] it was -0.000915 (inactive) and -1.27 (inactive); in experiment [13], -0.627 (inactive) and 0.0605 (inactive); in experiment [14], -0.581 (inactive) and 0.0532 (inactive).
With `COC(=O)[C@@]1(Cc2ccccc2)[C@H]2c3cc(C(=O)N(C)C)n(C[C@H](O)CO)c3C[C@H]2CN1C(=O)c1ccccc1`, the composite z-score was 0.456 and 0.65 in [1]; 0.23 and 0.965 in experiment [2]; 0.805 and 0.641 in [3]; 0.948 and 0.223 in experiment [4]; -0.342 and 0.453 in [5]; -0.378 and -0.271 in [6]. The composite z-score was -0.6 and -0.308 in the experiment with Lefty1; 0.877 and -0.0476 in experiment [8]; -0.19 and 0.0986 in experiment [10]; -0.0247 and 0.888 in [15]; -0.0817 and 0.223 in [16]; -0.593 and 0.132 with Torsin-1A (Homo sapiens) [17]. Moreover, the composite z-score was 0.492 and 0.92 in the experiment with Torsin-1A (Homo sapiens) [18]; -0.39 and -1.19 in experiment [19]. Also, the z-score in experiment [7] is 0.207 and 0.034; in [9], 0.665 (inactive) and 1.66 (inactive); in experiment [11] it was 0.0129 (inactive) and 0.255 (inactive); in [12] it was -0.256 (inactive) and -0.607 (inactive); in experiment [13], 1.35 (inactive) and 0.204 (inactive); in experiment [14], 0.756 (inactive) and -0.209 (inactive).
`CCCNC(=O)OC[C@H]1O[C@H](CCON=C(C)CCN2CCc3nc(-c4ccccc4)c(-c4ccccc4)cc3C2)C=C[C@@H]1Oc1ccc(OC)cc1`: the composite z-score in experiment [1] stood at 1.29; in experiment [2], 0.0969; in [3], 0.301; in experiment [4], 0.283; in experiment [5], 0.295; in experiment [6] it was 0.279. Further, the composite z-score was 0.236 in the experiment on Lefty1; 0.356 in experiment [8]; 0.156 in experiment [10]; 0.114 in experiment [15]; -0.152 in [16]; 0.479 with Torsin-1A (Homo sapiens) [17]. Moreover, the results for the composite z-score (with Torsin-1A (Homo sapiens) [18]; in experiment [19]) were 0.302 and 0.449, respectively. Further, the z-score in experiment [7] is 1.87; in experiment [9], -0.076 (inactive); in experiment [11], -0.81 (inactive); in [12], -0.158 (inactive); in experiment [13], 2.49 (inactive); in experiment [14] it was -0.113 (inactive).
